Source: PubChem BioAssay (NCI)
This is part of a sample that, as a whole, favours compounds with a hit. Of some 83,000 tested, about 20% had one in any assay.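 96-well plates, one dose, 48 hours. Percent growth reported; active if below 10.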 Calls of active or inactive are those of the source.

Columns and labels:
Assay in all cases: NCI-60 one-dose screen, 48 h (100 = growth as untreated, 0 = no growth, -100 = all killed)
Details in all cases: 10 µM unless noted
NCI-H23 lung = test system: NCI-H23 lung
NCI-H226 lung = test system: NCI-H226 lung
NCI-H322M lung = test system: NCI-H322M lung
HOP-62 NSCLC = test system: HOP-62 NSCLC
NCI-H460 lung = test system: NCI-H460 lung
HOP-92 NSCLC = test system: HOP-92 NSCLC
NCI-H522 lung = test system: NCI-H522 lung
A549/ATCC NSCLC = test system: A549/ATCC NSCLC
786-0 renal = test system: 786-0 renal
COLO 205 colon = test system: COLO 205 colon
DU-145 prostate = test system: DU-145 prostate
K-562 leukemia = test system: K-562 leukemia
MALME-3M melanoma = test system: MALME-3M melanoma
MDA-MB-231 breast = test system: MDA-MB-231 breast
RXF 393 renal = test system: RXF 393 renal
SF-268 CNS = test system: SF-268 CNS
SF-295 CNS = test system: SF-295 CNS
SF-539 CNS = test system: SF-539 CNS
UACC-257 melanoma = test system: UACC-257 melanoma
M14 melanoma = test system: M14 melanoma

Measured: growth

C=CCn1c(SCC(=O)Nc2ccc(C(=O)/C=C/c3cc(OC)c(OC)c(OC)c3)cc2)nnc1-c1cc(OC)c(OC)c(OC)c1
active: K-562 leukemia 6.9% | SF-539 CNS 4.95%
inactive: NCI-H23 lung 55.2% | NCI-H226 lung 35.9% | NCI-H322M lung 85.5% | HOP-62 NSCLC 55% | NCI-H460 lung 31.4% | HOP-92 NSCLC 82.2% | NCI-H522 lung 47% | A549/ATCC NSCLC 47.2% | 786-0 renal 53.6% | COLO 205 colon 41.2% | DU-145 prostate 24.2% | MALME-3M melanoma 92.4% | MDA-MB-231 breast 49.3% | RXF 393 renal 21.4% | SF-268 CNS 34.9% | SF-295 CNS 60.4% | UACC-257 melanoma 64.1% | M14 melanoma 18.6%

CCOC(=O)c1c(C)nc2c(c1N)C(=O)C(=O)N2Cc1ccc(C(F)(F)F)cc1
inactive: NCI-H23 lung 69.8% | NCI-H226 lung 73.2% | NCI-H322M lung 97.3% | HOP-62 NSCLC 60.5% | NCI-H460 lung 93.7% | HOP-92 NSCLC 50.3% | NCI-H522 lung 31% | A549/ATCC NSCLC 84.3% | 786-0 renal 33.9% | COLO 205 colon 101% | DU-145 prostate 84.5% | K-562 leukemia 36.2% | MALME-3M melanoma 59.3% | MDA-MB-231 breast 75.6% | RXF 393 renal 58.7% | SF-268 CNS 59.7% | SF-295 CNS 81% | SF-539 CNS 52.6% | UACC-257 melanoma 74.2% | M14 melanoma 53%

NC(=S)N/N=C(\c1ccc(Cl)cc1)C1CC1
inactive: NCI-H23 lung 89.7% | NCI-H226 lung 74.7% | NCI-H322M lung 88% | HOP-62 NSCLC 80.1% | NCI-H460 lung 102% | HOP-92 NSCLC 97.2% | NCI-H522 lung 97.3% | A549/ATCC NSCLC 92.5% | 786-0 renal 105% | COLO 205 colon 92.6% | DU-145 prostate 99% | K-562 leukemia 38.3% | MALME-3M melanoma 87.1% | MDA-MB-231 breast 70% | RXF 393 renal 104% | SF-268 CNS 98.2% | SF-295 CNS 83.1% | SF-539 CNS 88.6% | UACC-257 melanoma 63.7% | M14 melanoma 87.7%

CCCCCN1C=C/C(=C\C(=O)N(C)c2cccc3ccccc23)c2ccccc21
inactive: NCI-H23 lung 81.4% | NCI-H226 lung 101% | NCI-H322M lung 97.7% | HOP-62 NSCLC 102% | NCI-H460 lung 105% | HOP-92 NSCLC 92.6% | NCI-H522 lung 83.1% | A549/ATCC NSCLC 102% | 786-0 renal 96.8% | COLO 205 colon 109% | DU-145 prostate 104% | K-562 leukemia 77.4% | MALME-3M melanoma 94% | MDA-MB-231 breast 106% | RXF 393 renal 107% | SF-268 CNS 95.3% | SF-295 CNS 97.7% | SF-539 CNS 105% | UACC-257 melanoma 106% | M14 melanoma 102%

COc1ccc2nc(N=Nc3c(O)ccc4ccccc34)sc2c1
active: NCI-H460 lung 6.32% | M14 melanoma 1.92%
inactive: NCI-H23 lung 31.6% | NCI-H226 lung 55% | NCI-H322M lung 43.8% | HOP-62 NSCLC 30.2% | HOP-92 NSCLC 60.9% | NCI-H522 lung 61.2% | A549/ATCC NSCLC 24.6% | 786-0 renal 14.7% | COLO 205 colon 33.1% | DU-145 prostate 37.1% | K-562 leukemia 19.1% | MALME-3M melanoma 57.5% | MDA-MB-231 breast 45.2% | RXF 393 renal 52.4% | SF-268 CNS 33.4% | SF-295 CNS 16.5% | SF-539 CNS 22.9% | UACC-257 melanoma 36.9%

COc1cccc(-c2nc3occn3c2-c2ccnc(NCCCNS(=O)(=O)c3cccc(F)c3)n2)c1
inactive: NCI-H23 lung 89.7% | NCI-H226 lung 62.2% | NCI-H322M lung 107% | HOP-62 NSCLC 108% | NCI-H460 lung 82.6% | HOP-92 NSCLC 91.9% | NCI-H522 lung 74.9% | A549/ATCC NSCLC 97.4% | 786-0 renal 103% | COLO 205 colon 45.5% | DU-145 prostate 93.8% | K-562 leukemia 69% | MALME-3M melanoma 70.2% | MDA-MB-231 breast 104% | RXF 393 renal 99.2% | SF-268 CNS 87% | SF-295 CNS 94.8% | SF-539 CNS 106% | UACC-257 melanoma 83.8%

COc1cc2nc(-c3ccc(C(F)(F)F)cc3)cc(OCCN3CCCC3)c2cc1OC
active: M14 melanoma 4.5%
inactive: NCI-H23 lung 80.9% | NCI-H226 lung 82.7% | NCI-H322M lung 88.9% | HOP-62 NSCLC 83.6% | NCI-H460 lung 68.1% | HOP-92 NSCLC 60.7% | NCI-H522 lung 95.7% | A549/ATCC NSCLC 93.5% | 786-0 renal 76.4% | COLO 205 colon 77.9% | DU-145 prostate 84.1% | K-562 leukemia 47.4% | MALME-3M melanoma 85.8% | MDA-MB-231 breast 74.6% | RXF 393 renal 65.4% | SF-268 CNS 81% | SF-295 CNS 83% | SF-539 CNS 81.1% | UACC-257 melanoma 68.9%

CCCNC(=O)Oc1ccc(/C(=C(\C)c2ccccc2)c2ccc(OCCN3CCCCC3)cc2)cc1
active: UACC-257 melanoma -14.1%
inactive: NCI-H23 lung 79.4% | NCI-H226 lung 89.5% | NCI-H322M lung 83.3% | HOP-62 NSCLC 81.9% | NCI-H460 lung 66.7% | HOP-92 NSCLC 80.7% | NCI-H522 lung 103% | A549/ATCC NSCLC 62.2% | 786-0 renal 35.8% | COLO 205 colon 38% | DU-145 prostate 87.9% | K-562 leukemia 10.2% | MALME-3M melanoma 61.3% | MDA-MB-231 breast 81.9% | RXF 393 renal 64.4% | SF-268 CNS 72.6% | SF-295 CNS 55% | SF-539 CNS 37.5%

OC(c1ccccc1)c1ccccn1 (stereo unspecified)
inactive: NCI-H23 lung 107% | NCI-H226 lung 97.8% | NCI-H322M lung 102% | HOP-62 NSCLC 104% | NCI-H460 lung 107% | HOP-92 NSCLC 94.4% | NCI-H522 lung 84.6% | A549/ATCC NSCLC 77.1% | 786-0 renal 97.2% | COLO 205 colon 108% | DU-145 prostate 110% | K-562 leukemia 94.3% | MALME-3M melanoma 113% | MDA-MB-231 breast 105% | RXF 393 renal 104% | SF-268 CNS 102% | SF-295 CNS 101% | SF-539 CNS 97.7% | UACC-257 melanoma 90.5% | M14 melanoma 96.1%

CC(=O)N1c2ccccc2NC2=C(C(=O)N(C)C2(C)C)C1C (stereo unspecified)
inactive: NCI-H23 lung 50.2% | NCI-H226 lung 91.1% | NCI-H322M lung 73.4% | HOP-62 NSCLC 61.6% | NCI-H460 lung 21.9% | HOP-92 NSCLC 37.5% | NCI-H522 lung 18.6% | A549/ATCC NSCLC 80.3% | 786-0 renal 80.1% | COLO 205 colon 14.2% | DU-145 prostate 79% | K-562 leukemia 16.6% | MALME-3M melanoma 44.3% | MDA-MB-231 breast 63.3% | RXF 393 renal 27.8% | SF-268 CNS 43% | SF-295 CNS 46% | SF-539 CNS 20.1% | UACC-257 melanoma 36.4% | M14 melanoma 21.5%

Cc1n[nH]c(C)c1-c1c(C)n[nH]c1C
active: NCI-H23 lung 8.62% | NCI-H460 lung -35.1% | HOP-92 NSCLC -3.52% | NCI-H522 lung -8.26% | 786-0 renal 6.23% | COLO 205 colon -21.6% | DU-145 prostate 9.47% | K-562 leukemia 5.03% | MALME-3M melanoma -38.3% | MDA-MB-231 breast -14.5% | RXF 393 renal -47.8% | SF-539 CNS -54.6% | M14 melanoma -4.4%
inactive: NCI-H226 lung 56.2% | NCI-H322M lung 28.6% | HOP-62 NSCLC 34.5% | A549/ATCC NSCLC 11.9% | SF-268 CNS 19.1% | SF-295 CNS 18.8% | UACC-257 melanoma 39.6%

Nc1c(Cl)cc([N+](=O)[O-])cc1Br
inactive: NCI-H23 lung 93% | NCI-H226 lung 93.7% | NCI-H322M lung 103% | HOP-62 NSCLC 109% | NCI-H460 lung 114% | HOP-92 NSCLC 74.8% | NCI-H522 lung 88.1% | A549/ATCC NSCLC 99.6% | 786-0 renal 87.8% | COLO 205 colon 118% | DU-145 prostate 105% | K-562 leukemia 99.1% | MALME-3M melanoma 107% | MDA-MB-231 breast 101% | RXF 393 renal 98.2% | SF-268 CNS 97.1% | SF-295 CNS 74% | SF-539 CNS 114% | UACC-257 melanoma 91.3%

CC(=O)c1c(-c2ccc(OC(F)(F)F)cc2)nc2ccccn12
inactive: NCI-H23 lung 95.4% | NCI-H226 lung 91% | NCI-H322M lung 90.4% | HOP-62 NSCLC 88.9% | NCI-H460 lung 103% | HOP-92 NSCLC 91% | NCI-H522 lung 51.5% | A549/ATCC NSCLC 62.8% | 786-0 renal 99% | COLO 205 colon 95.8% | DU-145 prostate 101% | K-562 leukemia 113% | MALME-3M melanoma 88.9% | MDA-MB-231 breast 94% | RXF 393 renal 108% | SF-268 CNS 94.3% | SF-295 CNS 90.2% | SF-539 CNS 92.3% | UACC-257 melanoma 81.8% | M14 melanoma 89.8%

CCCCCCCC(=O)Nc1nc2[nH]c(CN3CCN(Cc4cccc(I)c4)CC3)c(CN3CCN(Cc4cccc(I)c4)CC3)c2c(=O)[nH]1
active: NCI-H23 lung -24.5% | NCI-H322M lung -60% | HOP-62 NSCLC -88.6% | NCI-H460 lung -75% | HOP-92 NSCLC -67.3% | NCI-H522 lung -58.8% | A549/ATCC NSCLC -81.6% | 786-0 renal -98% | COLO 205 colon -81.2% | DU-145 prostate -83.5% | K-562 leukemia -43.8% | MALME-3M melanoma -49.9% | MDA-MB-231 breast -89.8% | RXF 393 renal -96.1% | SF-268 CNS -82.9% | SF-295 CNS -69.5% | SF-539 CNS -89.4% | UACC-257 melanoma -33% | M14 melanoma -56.6%
inactive: NCI-H226 lung 66.4%

COc1ccccc1C(C[N+](=O)[O-])c1c(-c2ccccc2)[nH]c2cc(C)ccc12 (stereo unspecified)
active: K-562 leukemia 8.66%
inactive: NCI-H23 lung 68.4% | NCI-H226 lung 53.1% | NCI-H322M lung 90.4% | HOP-62 NSCLC 71.9% | NCI-H460 lung 85.2% | HOP-92 NSCLC 64.4% | NCI-H522 lung 27.8% | A549/ATCC NSCLC 61.8% | 786-0 renal 86.8% | COLO 205 colon 78.4% | DU-145 prostate 101% | MALME-3M melanoma 61.2% | MDA-MB-231 breast 55.4% | RXF 393 renal 74.7% | SF-268 CNS 78.6% | SF-295 CNS 54.1% | SF-539 CNS 84.2% | UACC-257 melanoma 83%
